The record followed here is PubChem BioAssay (NCI).

Test systems include HCT-15 colon; HT29 colon; SNB-75 CNS; SNB-19 CNS; U251 CNS; PC-3 prostate; SK-MEL-5 melanoma; UACC-62 melanoma; LOX IMVI melanoma; SK-MEL-28 melanoma.
Common to all, as to test: NCI-60 one-dose screen, 48 h (100 = growth as untreated, 0 = no growth, -100 = all killed)
Conditions in all cases: 10 µM unless noted

About 83,000 compounds went through this panel and 20% of them were active in at least one assay; those are over-represented in the sample as a whole.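 For each line, cells grew in 96-well plates with the test compound present at a single concentration for 48 hours.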 Values without a mark were called inactive. Calls of active or inactive are those of the source. How the source made its calls: active means growth percent below 10; inactive means the rest.

With `Clc1ccc2c(NCCNC34CC5CC(CC(C5)C3)C4)ccnc2c1`, the growth with HCT-15 colon is -82% (active); in the experiment with HT29 colon it was -50.8% (active); in the experiment on SNB-75 CNS, -74.9% (active); with SNB-19 CNS, -54.2% (active); with U251 CNS, -61.8% (active); in the experiment with PC-3 prostate it was -5.27% (active). The growth with SK-MEL-5 melanoma was -96% (active); with UACC-62 melanoma, -89.9% (active); in the experiment with LOX IMVI melanoma, -91.5% (active); in the experiment on SK-MEL-28 melanoma, -93.5% (active).

In the case of `Cc1ccc(N=Nc2c(N)nn3c(-c4cc5ccccc5oc4=O)ccnc23)cc1`, the growth in the experiment with HCT-15 colon was 40.6%; in the experiment with HT29 colon it was 30.2%; with SNB-75 CNS, 93.7%; in the experiment with SNB-19 CNS it was 32.2%; with U251 CNS it was 43%; in the experiment with PC-3 prostate, 54.6%. Besides, the growth with SK-MEL-5 melanoma is 42.4%; in the experiment on UACC-62 melanoma, 82.3%; with LOX IMVI melanoma, 36%; in the experiment with SK-MEL-28 melanoma it was 44.7%.

Consider `O=C(NC(=S)N1CCN(c2ncnc3c2cnn3-c2ccccc2)CC1)c1ccc(Br)cc1`, for which the growth was 58.3% with HCT-15 colon; 86.4% with HT29 colon; 7.89% (active) in the experiment with SNB-75 CNS; 46.6% in the experiment with SNB-19 CNS; 56.5% with U251 CNS; 64.8% in the experiment on PC-3 prostate. Further, the growth is 75% in the experiment with SK-MEL-5 melanoma, 60.6% with UACC-62 melanoma, 41.1% in the experiment on LOX IMVI melanoma and 77.1% in the experiment on SK-MEL-28 melanoma.

For `CC(C)(C)C(=O)c1c2c(c3ccc4c5ccccc5ccc4n13)C(=O)c1ccccc1C2=O`, the growth is 81.7% with HCT-15 colon; 111% in the experiment on HT29 colon; 122% with SNB-75 CNS; 88.7% with SNB-19 CNS; 98.5% in the experiment on U251 CNS; 83% with PC-3 prostate. For the same compound, the growth in the experiment on SK-MEL-5 melanoma was 78.8%; in the experiment on UACC-62 melanoma, 97.2%; with LOX IMVI melanoma, 73.2%; with SK-MEL-28 melanoma, 105%.

As for `Cc1[nH]nc2ccc3nc(-c4cn[nH]c4C(F)(F)F)c4c(c3c12)CCCC4`, the growth in the experiment on HCT-15 colon was -4.58% (active); with HT29 colon it was 5.08% (active); in the experiment with SNB-75 CNS, -9.8% (active); in the experiment on SNB-19 CNS, 3.47% (active); in the experiment with U251 CNS it was 7.24% (active); in the experiment on PC-3 prostate, 4.97% (active). Moreover, the growth in the experiment on SK-MEL-5 melanoma is -51.2% (active); in the experiment with UACC-62 melanoma, -57.3% (active); with LOX IMVI melanoma, -39.9% (active); with SK-MEL-28 melanoma, -20.1% (active).

`N#Cc1ccc(C(=O)NNC(=O)CSc2nc3sc4c(c3c(=O)n2-c2ccc(Cl)cc2)CCCC4)cc1`: the growth in the experiment on HCT-15 colon is 51.2%; in the experiment with HT29 colon it was 56%; with SNB-75 CNS it was 86.7%; with SNB-19 CNS, 51.5%; in the experiment on U251 CNS, 15.9%; with PC-3 prostate it was 67%. The growth with SK-MEL-5 melanoma was 38.5%; in the experiment on UACC-62 melanoma, 4.59% (active); with LOX IMVI melanoma it was 39.7%; in the experiment with SK-MEL-28 melanoma it was 27.8%.

`O=C(Cc1c(-c2cccc([N+](=O)[O-])c2)n(-c2ncnc3c2c(-c2ccccc2)c(-c2ccccc2)n3Cc2ccccc2)[nH]c1=O)c1ccc(Cl)c(Cl)c1`: the growth in the experiment with HCT-15 colon was 62.3%; in the experiment on HT29 colon, 37%; with SNB-75 CNS, 46.1%; in the experiment with SNB-19 CNS, 25.9%; with U251 CNS, 26.4%; in the experiment on PC-3 prostate, 30.7%. The growth in the experiment on SK-MEL-5 melanoma was -10.2% (active); in the experiment with UACC-62 melanoma, 14%; in the experiment on LOX IMVI melanoma, 15.7%; with SK-MEL-28 melanoma, 46.3%.

Turning to `Nc1nnc(-c2cncc(Br)c2)c(-c2c[nH]c3ccc(Br)cc23)n1`, the growth is 37.1% in the experiment with HCT-15 colon; 35.6% with HT29 colon; 50.5% in the experiment with SNB-75 CNS; 59.5% in the experiment with SNB-19 CNS; 63% in the experiment with U251 CNS; 56% in the experiment on PC-3 prostate. The growth in the experiment with SK-MEL-5 melanoma was 31.1%; in the experiment with UACC-62 melanoma it was 55.2%; in the experiment with LOX IMVI melanoma, 43.1%; in the experiment with SK-MEL-28 melanoma it was 67.5%.

With `O=C1Nc2cc(-c3ccc(NS(=O)(=O)c4ccc(C(F)(F)F)cc4)cc3)ccc2/C1=C/c1ccc[nH]1`, the growth in the experiment on HCT-15 colon is 15.8%; in the experiment on HT29 colon, 12.2%; in the experiment on SNB-75 CNS, 18.6%; in the experiment on SNB-19 CNS, 69.9%; in the experiment with U251 CNS, 41.1%; in the experiment with PC-3 prostate it was 31.2%. For the same compound, the growth in the experiment on SK-MEL-5 melanoma was 42.7%; in the experiment with UACC-62 melanoma, 30.5%; with LOX IMVI melanoma it was 46.1%; in the experiment on SK-MEL-28 melanoma, 47.4%.

As to `COc1ccc(C2=NN(C(=O)[C@H]3[C@@H](c4ccco4)c4sc(=O)[nH]c4S[C@@H]3C)C(c3ccc4ccccc4c3)C2)cc1` (stereo not given in full), the growth in the experiment with HCT-15 colon is 12%; in the experiment with HT29 colon, 15.3%; with SNB-75 CNS, 50.8%; in the experiment with SNB-19 CNS, 39.8%; with U251 CNS, 19.5%; in the experiment on PC-3 prostate, 28.6%. Besides, the growth in the experiment on SK-MEL-5 melanoma is 36.5%; in the experiment on UACC-62 melanoma it was 29%; in the experiment with LOX IMVI melanoma, 31.3%; in the experiment on SK-MEL-28 melanoma, 32%.

As for `Cc1ccc(/C=C/C(=O)c2ccc(S(=O)(=O)NCCNc3nc(N(C)C)nc(N4CCOCC4)n3)cc2)cc1`, the growth in the experiment with HCT-15 colon is 46.1%; with HT29 colon, 37.3%; with SNB-75 CNS, 59.5%; with SNB-19 CNS, 79.1%; in the experiment with U251 CNS it was 42.7%; in the experiment with PC-3 prostate it was 57.4%. Besides, the growth with SK-MEL-5 melanoma is 89%; in the experiment on UACC-62 melanoma it was 72.6%; in the experiment on LOX IMVI melanoma, 42.1%; in the experiment on SK-MEL-28 melanoma it was 90.7%.

For the compound `Cc1ccc(Cl)cc1NC(=O)Nc1nc2ccc([N+](=O)[O-])cc2s1`, the growth in the experiment on HCT-15 colon was -4.98% (active); with HT29 colon, -18.9% (active); in the experiment on SNB-75 CNS, -26.6% (active); with SNB-19 CNS, 7.85% (active); in the experiment on U251 CNS it was -26.6% (active); in the experiment on PC-3 prostate, 2.69% (active). Further, the growth was -81.1% (active) in the experiment on SK-MEL-5 melanoma, -15.4% (active) in the experiment with UACC-62 melanoma, -21.1% (active) in the experiment with LOX IMVI melanoma and -17% (active) with SK-MEL-28 melanoma.

Regarding `COc1cc(-c2ccc3ncnc(N4CCc5ccc(Cl)cc54)c3c2)cnc1Cl`, the growth is 24% with HCT-15 colon; 15.1% with HT29 colon; -2.67% (active) in the experiment on SNB-75 CNS; 35% with SNB-19 CNS; 45.6% in the experiment on U251 CNS; 14.5% in the experiment on PC-3 prostate. In addition, the growth in the experiment on SK-MEL-5 melanoma was -1.72% (active); in the experiment on UACC-62 melanoma, 10%; in the experiment on LOX IMVI melanoma it was 11.7%; in the experiment on SK-MEL-28 melanoma, 23.8%.

Take `CN(C(=O)CN1C(=O)/C(=C/c2ccco2)SC1=S)C1CCS(=O)(=O)C1` (stereo not given): the growth with HCT-15 colon was 87.5%; in the experiment on HT29 colon, 99.5%; in the experiment on SNB-75 CNS, 89%; with SNB-19 CNS, 95.7%; with U251 CNS, 102%; in the experiment with PC-3 prostate it was 102%. The growth in the experiment with SK-MEL-5 melanoma was 98.5%; in the experiment on UACC-62 melanoma, 90%; with LOX IMVI melanoma it was 91.6%; with SK-MEL-28 melanoma, 105%.

Turning to `COC(=O)c1c(C(=O)OC)c2c3ccccc3c3ccccc3n2c1C(=O)C(F)(F)F`, the growth in the experiment on HCT-15 colon is 101%; in the experiment with HT29 colon, 103%; with SNB-75 CNS, 87.9%; in the experiment on SNB-19 CNS, 102%; in the experiment with U251 CNS, 105%; in the experiment on PC-3 prostate it was 72.4%. Further, the growth was 93.7% in the experiment with SK-MEL-5 melanoma, 63% in the experiment on UACC-62 melanoma, 87.7% in the experiment with LOX IMVI melanoma and 103% in the experiment on SK-MEL-28 melanoma.

Consider `CNc1nc2ccccc2n2c(-c3ccc(O)c(O)c3)cnc12`, for which the growth is 5.19% (active) in the experiment with HCT-15 colon; 2.27% (active) in the experiment with HT29 colon; -15.5% (active) with SNB-75 CNS; 27.5% with SNB-19 CNS; 6.12% (active) in the experiment on U251 CNS; 31.7% in the experiment with PC-3 prostate. For the same compound, the growth with SK-MEL-5 melanoma is -23.6% (active); in the experiment on UACC-62 melanoma it was 4.77% (active); with LOX IMVI melanoma, 5.44% (active); with SK-MEL-28 melanoma, 23.3%.

On to `CN1CCN(C(=O)Oc2cc3c(c4ccccc24)[C@H](CCl)CN3C(=O)c2cc3cc(OCCCN4CCC4)ccc3[nH]2)[C@H]2CSSC[C@H]21`, for which the growth is -1.96% (active) in the experiment with HCT-15 colon; -1.25% (active) in the experiment with HT29 colon; -77.2% (active) in the experiment on SNB-75 CNS; -15% (active) with SNB-19 CNS; 6.86% (active) in the experiment on U251 CNS; -8.67% (active) with PC-3 prostate. Further, the growth in the experiment on SK-MEL-5 melanoma was -21.2% (active); with UACC-62 melanoma it was -81.9% (active); with LOX IMVI melanoma it was -23.9% (active); with SK-MEL-28 melanoma, -51.1% (active).

In the case of `Nc1nn2c(-c3cc4cc(Br)ccc4oc3=O)ccnc2c1N=Nc1ccccc1`, the growth is 53.4% with HCT-15 colon; 22.4% in the experiment on HT29 colon; -59.8% (active) in the experiment on SNB-75 CNS; -54.5% (active) in the experiment on SNB-19 CNS; -11.2% (active) in the experiment with U251 CNS; 14.4% in the experiment on PC-3 prostate. The growth was -20.8% (active) in the experiment with SK-MEL-5 melanoma, 31.6% with UACC-62 melanoma, 18% in the experiment on LOX IMVI melanoma and 52.5% in the experiment on SK-MEL-28 melanoma.

Consider `COc1ccc(-n2c(NC(=O)N3CCN(C)CC3)c(C#N)c3ccccc32)cc1`, for which the growth in the experiment with HCT-15 colon is 57.5%; with HT29 colon, 84.2%; in the experiment with SNB-75 CNS, -4.12% (active); with SNB-19 CNS, 52.9%; with U251 CNS it was 41.9%; in the experiment on PC-3 prostate, 58.2%. In addition, the growth in the experiment on SK-MEL-5 melanoma was 37.4%; in the experiment with UACC-62 melanoma it was 50.9%; in the experiment with LOX IMVI melanoma, 9.35% (active); with SK-MEL-28 melanoma it was 68.8%.

In the case of `O=C1CCC(N2C(=O)c3cccc(NCCOCCOCCOCCC(=O)NCCCC(=O)NC(c4ccc5c(c4)OCO5)c4cc(Cl)c5cccnc5c4O)c3C2=O)C(=O)C1` (stereo not given), the growth with HCT-15 colon was 88.8%; with HT29 colon, 28.5%; with SNB-75 CNS, 62.7%; in the experiment with SNB-19 CNS, 28.5%; with U251 CNS, 27.2%; in the experiment with PC-3 prostate, 32.5%. Besides, the growth with SK-MEL-5 melanoma is 43.6%; in the experiment with UACC-62 melanoma, 0.155% (active); with LOX IMVI melanoma it was -37.6% (active); in the experiment with SK-MEL-28 melanoma it was 20.4%.
